Laboratory results taken from PubChem BioAssay (Tox21).
Records with an inconclusive call do not appear. Active and inactive are the calls of the source. Unless noted, calls come from the whole dose curve.

Tests used:
[1] = Nuclear factor erythroid 2-related factor 2/antioxidant responsive element (Nrf2/ARE) small molecule agonists: luciferase reporter gene qHTS assay in human keratinocytes (AID 1919969); note: nearly all actives have a fitted effect of over 35% in size; note: potency is the fitted concentration of half-maximal effect
[2] = target: Gonadotropin-releasing hormone receptor (Homo sapiens) (UniProt P30968); experiment: Human gonadotropin-releasing hormone receptor (GnRHR) small molecule agonists, calcium flux assay in GnRHR-HEK293 cells (AID 1920063); note: nearly all actives have a fitted effect of over 35% in size
Procedure, shortened: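 We seeded human GnRHR-expressing HEK293 cells for 18 hours, loaded them with calcium dye for an hour at 37 C, added test compounds, and recorded fluorescence intensity kinetically for three minutes.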

[3] = target: KiSS-1 receptor (Homo sapiens) (UniProt Q969F8); experiment: Human kisspeptin (KISS1R) small molecule agonists, calcium flux assay in KISS1R-HEK293 cells (AID 1920064; active = well fitted activation curve with a large enough effect in the repeat runs)
Procedure, shortened: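 Kinetic calcium assay, 1 s sampling over 3 min at Ex/Em 480/540, in HEK293 cells engineered with human KISS1R; compounds delivered in DMSO after 1 h dye loading.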

[4] = G protein-coupled receptor (GPCR) small molecule agonists, calcium flux assay: HEK293 wild type cell line counter screen (AID 1920065)
Procedure, shortened: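 Calcium-sensitive dye, loaded 1 h at 37 C into cells cultured 18 h, reports compound-evoked calcium release as fluorescence (Ex/Em 480/540), measured over 3 min. Agonist mode; 15-point titrations, triplicate.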

[5] = p53 small molecule agonists, cell-based qHTS assay with human liver microsomes (AID 1963577)
Procedure, shortened: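 Fluorescence of the beta-lactamase reporter in p53RE-bla cells, detected with LiveBLAzer substrate (2 h, room temperature, dark), served as the read-out after 16 h compound exposure at 37 C with human liver microsomes and NADPH, each 0.5 mg/mL final.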

[6] = p53 small molecule agonists, cell-based qHTS assay with rat liver microsomes (AID 1963578)
Procedure, shortened: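 Cells carrying a p53 response element–beta-lactamase reporter were plated and rested 5 h, then dosed with compound in DMSO plus rat liver microsomes and NADPH, each at 0.5 mg/mL final. After 16 h at 37 C, LiveBLAzer substrate was added for 2 h.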

[7] = p53 small molecule agonists, cell-based qHTS assay with human liver microsomes: qHTS cell viability counter screen (AID 1963579); note: nearly all actives have a fitted effect of over 45% in size; note: potency is the fitted concentration of half-maximal effect
Procedure, shortened: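 Cytotoxicity counter screen: p53RE-bla, 4,000 cells/well; 5 h settle, 37 C/5% CO2; cpd + HLM 0.5 mg/mL + NADPH 0.5 mg/mL (final); 16 h, 37 C; CellTiter-Glo, 30 min RT, luminescence.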

[8] = p53 small molecule agonists, cell-based qHTS assay with rat liver microsomes: qHTS cell viability counter screen (AID 1963580); note: nearly all actives have a fitted effect of over 45% in size; note: potency is the fitted concentration of half-maximal effect
Procedure, shortened: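 Viability is assessed in parallel with the p53 reporter read: HCT-116 p53RE-bla cells receive compounds plus rat microsomes and NADPH (0.5 mg/mL final apiece), incubate 16 h at 37 C, and then CellTiter-Glo luminescence is recorded.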

[9] = p53 small molecule agonists, cell-based qHTS assay: qHTS cell viability counter screen (AID 1963581); note: nearly all actives have a fitted effect of over 45% in size
Procedure, shortened: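 Following 5 h attachment, HCT-116 p53RE-bla cells took up compound for 16 h at 37 C; the reporter was read with B/G FRET substrate (2 h RT), and viability then via CellTiter-Glo ATP luminescence.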

[10] = target: 5-hydroxytryptamine receptor 2A (Homo sapiens) (UniProt P28223); experiment: 5-hydroxytryptamine receptor 2A (HTR2A) small molecule agonists, cell-based qHTS assay (AID 1963587); note: nearly all actives have a fitted effect of over 30% in size
Procedure, shortened: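 CHO cells stably expressing human HTR2A, plated 18 h, loaded with calcium dye 1 h at 37 C. Agonist mode: compounds added and intracellular calcium fluorescence recorded kinetically for 2 min at 1 sec intervals.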

[11] = target: Muscarinic acetylcholine receptor M1 (Homo sapiens) (UniProt P11229); experiment: Cholinergic receptor muscarinic 1 (CHRM1) small molecule antagonists, cell-based qHTS assay (AID 1963588); note: nearly all actives have a fitted effect of over 40% in size; note: potency is the fitted concentration of half-maximal effect
Procedure, shortened: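 CHRM1-CHO calcium-flux assay, antagonist mode. Cells were seeded 18 h, dye-loaded 1 h at 37 C and given compound for 5 min at RT, then acetylcholine was added at 50nM. FDSS fluorescence was read 3 min; 15 concentrations, three runs.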

[12] = target: Muscarinic acetylcholine receptor M1 (Homo sapiens) (UniProt P11229); experiment: Cholinergic receptor muscarinic 1 (CHRM1) small molecule agonists, cell-based qHTS assay (AID 1963589); note: nearly all actives have a fitted effect of over 35% in size
Procedure, shortened: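 Measures agonist-induced intracellular calcium rise. Stable human CHRM1 CHO line, 1 h dye load at 37 C, compounds from DMSO, kinetic fluorescence read.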

[13] = target: Beta-2 adrenergic receptor (Homo sapiens) (UniProt P07550); experiment: Adrenergic beta2 receptor (ADRB2) small molecule antagonists, cell-based qHTS assay (AID 1963592); note: nearly all actives have a fitted effect of over 50% in size; note: potency is the fitted concentration of half-maximal effect; for activity change, negative = inhibition: series mostly up to about 92 µM
Procedure, shortened: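 Cells (CHO, stable ADRB2 overexpression) incubated 18-20hr at 37C; compounds added from DMSO; agonist mix (1nM isoproterenol, 100uM IBMX, 25uM Ro-20-1724) added; 0.5hr RT; d2-cAMP and anti-cAMP-cryptate added; 1hr RT; 665/615 nm read.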

[14] = target: D(2) dopamine receptor (Homo sapiens) (UniProt P14416); experiment: Dopamine D2 receptor (DRD2) small molecule agonists, cell-based qHTS assay (AID 1963594); note: nearly all actives have a fitted effect of over 35% in size
Procedure, shortened: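 HEK293 cells stably expressing human DRD2, pre-treated with PDE inhibitor Ro20-1724 (0.1 mM final) and compound 10 min at room temperature, then stimulated with NKH477 (200nM […]) for 30 min. cAMP read by HTRF (665/620 nm).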

[15] = target: D(2) dopamine receptor (Homo sapiens) (UniProt P14416); experiment: Dopamine D2 receptor (DRD2) small molecule antagonists, cell-based qHTS assay (AID 1963595; active = well fitted inhibition curve with a large enough effect in the signal ratio in the repeat runs, with a control signal flat; the % refers to the signal ratio)
Procedure, shortened: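 In this cell-based antagonist screen, compounds act for 10 min at room temperature before a 30 min challenge with 12 nM quinpirole and 200 nM NKH477. cAMP is quantified by HTRF competition in DRD2-HEK293 cells containing 0.1 mM Ro20-1724.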

[16] = cAMP Responsive Elements (CRE) small molecule agonists, cell-based qHTS assay (AID 1963590)
Procedure, shortened: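 A CRE-responsive beta-lactamase reporter in HEK 293T cells was used. Treatment ran 3 h at 37 C; detection used LiveBLAzer B/G FRET substrate for 2 h at room temperature.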

[17] = cAMP Responsive Elements (CRE) small molecule antagonists, cell-based qHTS assay (AID 1963591; active = well fitted inhibition curve with a large enough effect in the signal ratio in the repeat runs, not every such curve was filed as active; the % refers to the signal ratio)
Procedure, shortened: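 HEK293T cells carrying a CRE-driven beta-lactamase reporter receive compound and NKH477 (0.25 uM final) for 3 h. Fluorescence from LiveBLAzer B/G FRET substrate is read after 2 h at room temperature.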

[18] = target: Beta-2 adrenergic receptor (Homo sapiens) (UniProt P07550); experiment: Adrenergic beta2 receptor (ADRB2) small molecule agonists, cell-based qHTS assay (AID 1963593);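 note: CHO cells stably overexpressing human ADRB2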
Procedure, shortened: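 CHO cells stably over-expressing ADRB2 were plated overnight at 37C, then dosed with compounds plus a stimulation mix containing 100uM IBMX and 25uM Ro-20-1724 for 0.5hr at room temperature. cAMP was measured by HTRF competition, 1hr.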

[19] = target: 5-hydroxytryptamine receptor 2A (Homo sapiens) (UniProt P28223); experiment: 5-hydroxytryptamine receptor 2A (HTR2A) small molecule antagonists, cell-based qHTS assay (AID 1963586); note: nearly all actives have a fitted effect of over 45% in size
Procedure, shortened: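 Antagonist-mode intracellular calcium assay: DOI (4 nM) added after 5 min compound pre-incubation at room temperature to dye-loaded HTR2A-CHO cells. Fluorescence followed for 3 min, sampled every second.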

[20] = p53 small molecule agonists, cell-based qHTS assay (AID 1963582; active = well fitted activation curve with a large enough effect in the signal ratio in the repeat runs, not every such curve was filed as active; the % refers to the signal ratio)
Procedure, shortened: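 In this cell-based concentration-response screen, a p53 response element drives beta-lactamase; cells received DMSO-borne compounds after 5 h culture and were incubated a further 16 h before FRET substrate development.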
% is set by controls: 0 for no effect and ±100 for the full control effect.

Sequence of Gonadotropin-releasing hormone receptor (Homo sapiens) (P30968 whole entry, looked up): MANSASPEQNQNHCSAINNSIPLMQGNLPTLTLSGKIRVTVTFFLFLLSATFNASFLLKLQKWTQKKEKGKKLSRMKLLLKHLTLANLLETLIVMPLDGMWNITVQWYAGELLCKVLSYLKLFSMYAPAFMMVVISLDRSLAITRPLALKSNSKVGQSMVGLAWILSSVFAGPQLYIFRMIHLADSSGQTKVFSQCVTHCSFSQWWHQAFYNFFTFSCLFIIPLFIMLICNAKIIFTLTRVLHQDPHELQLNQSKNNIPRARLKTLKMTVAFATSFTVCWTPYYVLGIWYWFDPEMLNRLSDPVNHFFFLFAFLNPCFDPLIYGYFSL
Sequence of Muscarinic acetylcholine receptor M1 (Homo sapiens) (P11229 whole entry, looked up): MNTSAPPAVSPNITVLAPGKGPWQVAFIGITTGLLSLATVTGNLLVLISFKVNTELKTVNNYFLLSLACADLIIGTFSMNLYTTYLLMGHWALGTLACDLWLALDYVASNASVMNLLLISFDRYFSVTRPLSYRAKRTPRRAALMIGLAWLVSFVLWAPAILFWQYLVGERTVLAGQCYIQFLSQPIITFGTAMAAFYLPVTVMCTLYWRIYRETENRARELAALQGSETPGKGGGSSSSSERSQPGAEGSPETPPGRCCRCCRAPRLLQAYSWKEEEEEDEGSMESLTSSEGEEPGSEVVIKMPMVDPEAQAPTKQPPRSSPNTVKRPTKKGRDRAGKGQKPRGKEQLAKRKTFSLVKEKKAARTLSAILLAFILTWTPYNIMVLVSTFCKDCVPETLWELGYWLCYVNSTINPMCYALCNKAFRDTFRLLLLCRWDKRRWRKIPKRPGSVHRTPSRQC
Sequence of Beta-2 adrenergic receptor (Homo sapiens) (P07550 whole entry, looked up): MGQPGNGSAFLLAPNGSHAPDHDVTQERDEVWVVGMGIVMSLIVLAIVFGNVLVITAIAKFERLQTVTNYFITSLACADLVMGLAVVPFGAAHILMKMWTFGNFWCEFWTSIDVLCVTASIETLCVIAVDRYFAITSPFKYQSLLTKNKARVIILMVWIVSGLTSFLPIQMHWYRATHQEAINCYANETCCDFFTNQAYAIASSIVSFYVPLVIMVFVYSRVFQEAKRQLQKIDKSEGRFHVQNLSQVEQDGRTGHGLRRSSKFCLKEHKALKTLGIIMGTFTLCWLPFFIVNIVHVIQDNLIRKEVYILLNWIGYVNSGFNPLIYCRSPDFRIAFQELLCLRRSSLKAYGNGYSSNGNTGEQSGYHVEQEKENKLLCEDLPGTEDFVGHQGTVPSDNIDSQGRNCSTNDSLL
Sequence of 5-hydroxytryptamine receptor 2A (Homo sapiens) (P28223 whole entry, looked up): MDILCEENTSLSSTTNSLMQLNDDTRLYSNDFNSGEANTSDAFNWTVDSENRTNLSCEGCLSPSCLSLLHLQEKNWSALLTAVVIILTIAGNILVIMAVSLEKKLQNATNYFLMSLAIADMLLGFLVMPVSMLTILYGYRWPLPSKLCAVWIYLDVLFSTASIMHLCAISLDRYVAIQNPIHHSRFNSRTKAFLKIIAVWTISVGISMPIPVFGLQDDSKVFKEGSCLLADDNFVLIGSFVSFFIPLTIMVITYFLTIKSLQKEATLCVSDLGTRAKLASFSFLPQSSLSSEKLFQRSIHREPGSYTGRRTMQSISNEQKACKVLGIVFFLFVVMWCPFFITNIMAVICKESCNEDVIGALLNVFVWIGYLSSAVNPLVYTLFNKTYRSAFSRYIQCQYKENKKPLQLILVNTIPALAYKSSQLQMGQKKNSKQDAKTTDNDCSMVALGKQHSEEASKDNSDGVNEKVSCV
Sequence of KiSS-1 receptor (Homo sapiens) (Q969F8 whole entry, looked up): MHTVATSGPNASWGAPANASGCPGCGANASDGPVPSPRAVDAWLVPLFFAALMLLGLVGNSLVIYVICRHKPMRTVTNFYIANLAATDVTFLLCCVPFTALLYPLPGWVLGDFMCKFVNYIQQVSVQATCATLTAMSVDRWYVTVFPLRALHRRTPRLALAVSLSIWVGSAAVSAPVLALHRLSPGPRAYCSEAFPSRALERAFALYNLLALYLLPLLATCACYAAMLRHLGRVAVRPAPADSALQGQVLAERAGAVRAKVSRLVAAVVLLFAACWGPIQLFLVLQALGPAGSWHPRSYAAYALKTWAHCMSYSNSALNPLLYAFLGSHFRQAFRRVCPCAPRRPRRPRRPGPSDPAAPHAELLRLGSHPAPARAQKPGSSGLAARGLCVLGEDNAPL
Sequence of D(2) dopamine receptor (Homo sapiens) (P14416 whole entry, looked up): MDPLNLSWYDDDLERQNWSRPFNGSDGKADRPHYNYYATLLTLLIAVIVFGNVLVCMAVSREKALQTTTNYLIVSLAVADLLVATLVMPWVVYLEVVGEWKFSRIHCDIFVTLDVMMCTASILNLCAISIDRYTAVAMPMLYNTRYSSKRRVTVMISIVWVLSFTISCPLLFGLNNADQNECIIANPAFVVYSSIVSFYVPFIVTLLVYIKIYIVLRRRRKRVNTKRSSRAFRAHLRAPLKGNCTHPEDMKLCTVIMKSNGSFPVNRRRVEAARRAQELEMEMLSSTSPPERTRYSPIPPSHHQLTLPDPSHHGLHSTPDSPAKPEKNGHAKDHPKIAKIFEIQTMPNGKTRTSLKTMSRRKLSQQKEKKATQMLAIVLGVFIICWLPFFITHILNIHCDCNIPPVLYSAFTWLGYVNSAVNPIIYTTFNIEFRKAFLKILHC

NCCCOCCOCCOCCCN
inactive: Potency [1] | Potency [2] | Potency [3] | Potency [4] | Potency [5] | Potency [6] | Potency [7] | Potency [8] | Potency [9] | Potency [10] | Potency [11] | Potency [12] | Potency [13] | Potency [14] | Potency [15]

CN1CCN(c2cc3c(nn2)Oc2ccccc2N3C)CC1
inactive: activity, positive = activation [1] 17.2% [at 19 µM] | activity change [2] -0.362% [at 11.8 µM, active compounds read high] | activation [3] -0.078% [at 15.8 µM] | activation [4] -0.0481% [at 11.8 µM] | activation [5] -1.74% [at 13.5 µM] | activation [6] 0.736% [at 13.6 µM] | activity change, negative = cytotoxicity [7] -6.1% [at 13.5 µM] | activity change, negative = cytotoxicity [8] 0.69% [at 13.5 µM] | activity change, negative = cytotoxicity [9] -9.68% [at 13.5 µM] | activation [10] -12.8% [at 15.9 µM] | activation [12] 3.18% [at 15.8 µM] | activation [16] 1.47% [at 19 µM] | activity change, negative = inhibition [17] 0.639% [at 18.9 µM] | activity change, negative = inhibition [13] 3.6% [at 19 µM] | activation [18] 4.93% [at 19 µM] | activation [14] 11.1% [at 19 µM] | activity change, negative = inhibition [15] -3.28% [at 18.9 µM]

CCCCCCCCCCCCCCCCCC[N+](C)(C)Cc1ccccc1
active: Potency [7] 46.2 µM | Potency [8] 46.2 µM | Potency [13] 61.7 µM
inactive: Potency [1] | Potency [2] | Potency [3] | Potency [4] | Potency [5] | Potency [6] | Potency [19] | Potency [12] | Potency [14]

Cc1ccc(N=Nc2c(O)c(C(=O)O)cc3ccccc23)c(S(=O)(=O)O)c1
inactive: Potency [1] | Potency [2] | Potency [3] | Potency [4] | Potency [5] | Potency [6] | Potency [7] | Potency [8] | Potency [9] | Potency [19] | Potency [10] | Potency [12] | Potency [17] | Potency [13] | Potency [18] | Potency [14] | Potency [15]

CC(C)CCCCCCCOC(=O)c1ccc(C(=O)OCCCCCCCC(C)C)c(C(=O)OCCCCCCCC(C)C)c1
inactive: Potency [2] | Potency [3] | Potency [4] | Potency [5] | Potency [6] | Potency [9] | Potency [20] | Potency [19] | Potency [10] | Potency [11] | Potency [12] | Potency [16] | Potency [17] | Potency [13] | Potency [14] | Potency [15]
active: Potency [1] 24 µM | Potency [7] 16 µM

CCCCN(CCCC)CC(O)c1cc(Cl)cc2c1-c1ccc(Cl)cc1/C2=C/c1ccc(Cl)cc1 (stereo not drawn)
inactive: Potency [1] | Potency [2] | Potency [3] | Potency [4] | Potency [5] | Potency [6] | Potency [7] | Potency [8] | Potency [20] | Potency [19] | Potency [10] | Potency [11] | Potency [12] | Potency [15]

c1cc(CN2CCCCC2)cc(OCCCNc2nc3ccccc3s2)c1
active: Potency [11] 5.79 µM
inactive: Potency [1] | Potency [2] | Potency [3] | Potency [4] | Potency [5] | Potency [6] | Potency [7] | Potency [8] | Potency [9] | Potency [10] | Potency [12] | Potency [16] | Potency [14]

O=c1cc(-c2ccccc2)oc2cc(O)cc(O)c12
active: Potency [1] 24.3 µM
inactive: Potency [2] | Potency [3] | Potency [4] | Potency [5] | Potency [6] | Potency [7] | Potency [8] | Potency [9] | Potency [19] | Potency [10] | Potency [11] | Potency [12] | Potency [13] | Potency [14] | Potency [15]
